Reference: PubChem BioAssay (EPA / NIEHS)
Values joined by “and” are separate entries in the source; they are usually repeats but may differ in a detail not shown here. Equal entries are not always repeated. Inconclusive results are not listed. The source holds several records for some structures; these can differ, active in one and inactive in another. Active and inactive are the calls of the source. Rule for the calls, unless noted: active = hit-call score of the fitted dose curve at least 0.9, where 1 is the maximum; inactive = score below 0.9.

Read-out: Interleukin 17A (IL17A), IL17A (gene 3605)
Assay: BSK_BT_xIL17A: BioMAP Diversity Plus: BT Assay for Interleukin 17A (IL17A) Biomarker Activity (AID 2284229)
Conditions: primary human B cells with PBMC
How it was run: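 Co-culture of human B cells and PBMC, dosed for 24 h in 96-well format. Secreted IL-17A measured with Luminex xMAP; gain-direction fitting against DMSO as baseline.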

Chain of Tumor necrosis factor (Homo sapiens) (P01375 whole entry, looked up): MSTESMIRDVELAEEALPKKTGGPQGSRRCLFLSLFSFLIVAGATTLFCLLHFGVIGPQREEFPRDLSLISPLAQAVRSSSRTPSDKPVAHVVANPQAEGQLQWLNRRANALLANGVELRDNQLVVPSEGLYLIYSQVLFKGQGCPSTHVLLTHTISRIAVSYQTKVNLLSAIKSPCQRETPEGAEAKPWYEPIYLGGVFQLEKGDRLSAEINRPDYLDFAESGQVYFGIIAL

**Q.** Which outcome does the source give for Oc1c(Cl)c(Cl)c(Cl)c(Cl)c1Cl here?
**A.** inactive

**Q.** Which outcome does the source give for O=S(=O)(O)C(F)(F)C(F)(F)C(F)(F)C(F)(F)F here?
**A.** inactive

**Q.** Which outcome does the source give for O=C(O)C(F)(F)C(F)(F)C(F)(F)C(F)(F)C(F)(F)C(F)(F)C(F)(F)C(F)(F)F here?
**A.** inactive

**Q.** With O=C(O)C(F)(F)C(F)(F)C(F)(F)C(F)(F)C(F)(F)F as the compound, how does the outcome read?
**A.** inactive

**Q.** For O=C(O)C(F)(F)C(F)(F)C(F)(F)C(F)(F)C(F)(F)C(F)(F)C(F)(F)C(F)(F)C(F)(F)F, which AC50 is on record?
**A.** 37.8 µM (active)

**Q.** What about the outcome of the same compound?
**A.** inactive

**Q.** For NS(=O)(=O)C(F)(F)C(F)(F)C(F)(F)C(F)(F)C(F)(F)C(F)(F)C(F)(F)C(F)(F)F, which AC50 is on record?
**A.** 46.5 µM (active)

**Q.** And the outcome?
**A.** inactive

**Q.** For O=S(=O)(O)C(F)(F)C(F)(F)C(F)(F)C(F)(F)C(F)(F)C(F)(F)F, which outcome is on record?
**A.** inactive

**Q.** Which outcome does the source give for Sc1ccccc1 here?
**A.** inactive

Read-out: Tumor necrosis factor (Homo sapiens) (UniProt P01375)
Assay: BSK_BT_xTNFa: BioMAP Diversity Plus: BT Assay for Tumor necrosis factor alpha (TNF-alpha) Biomarker Activity (AID 2284230)
Conditions: primary human B cells with PBMC
How it was run: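 Human primary co-culture of B cells and peripheral blood mononuclear cells; TNF-alpha in supernatant, 24 h post-dose, Luminex multiplex; DMSO = baseline.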

**Q.** Which outcome does the source give for Oc1c(Cl)c(Cl)c(Cl)c(Cl)c1Cl here?
**A.** inactive

**Q.** With O=S(=O)(O)C(F)(F)C(F)(F)C(F)(F)C(F)(F)F as the compound, how does the outcome read?
**A.** inactive

**Q.** What does the source list for O=C(O)C(F)(F)C(F)(F)C(F)(F)C(F)(F)C(F)(F)C(F)(F)C(F)(F)C(F)(F)F?
**A.** AC50: 49.8 µM (active); outcome: inactive

**Q.** With O=C(O)C(F)(F)C(F)(F)C(F)(F)C(F)(F)C(F)(F)F as the compound, how does the outcome read?
**A.** inactive

**Q.** With O=C(O)C(F)(F)C(F)(F)C(F)(F)C(F)(F)C(F)(F)C(F)(F)C(F)(F)C(F)(F)C(F)(F)F as the compound, how does the outcome read?
**A.** inactive

**Q.** Which AC50 does the source give for NS(=O)(=O)C(F)(F)C(F)(F)C(F)(F)C(F)(F)C(F)(F)C(F)(F)C(F)(F)C(F)(F)F here?
**A.** 46.3 µM (active) and 25 µM (active)

**Q.** With O=S(=O)(O)C(F)(F)C(F)(F)C(F)(F)C(F)(F)C(F)(F)C(F)(F)F as the compound, how does the outcome read?
**A.** inactive

**Q.** With Sc1ccccc1 as the compound, how does the outcome read?
**A.** inactive

Read-out: Vascular cell adhesion molecule 1 (VCAM1), VCAM1 (gene 7412)
Assay: BSK_MyoF_VCAM1: BioMAP Diversity Plus: MyoF Assay for Vascular cell adhesion molecule 1 (VCAM1) Biomarker Activity (AID 2284231)
Conditions: primary human lung fibroblasts
How it was run: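 Primary human lung fibroblasts (BioMAP MyoF system) dosed with chemical, VCAM-1 measured by ELISA 24 hours later. Fitted in the positive direction against DMSO; parallel SRB staining assessed cytotoxicity.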

**Q.** For Oc1c(Cl)c(Cl)c(Cl)c(Cl)c1Cl, which AC50 is on record?
**A.** 2.41 µM (active)

**Q.** Which outcome does the source give for O=S(=O)(O)C(F)(F)C(F)(F)C(F)(F)C(F)(F)F here?
**A.** inactive

**Q.** With O=C(O)C(F)(F)C(F)(F)C(F)(F)C(F)(F)C(F)(F)C(F)(F)C(F)(F)C(F)(F)F as the compound, how does the AC50 read?
**A.** 30 µM (active) and 42.6 µM (active)

**Q.** For O=C(O)C(F)(F)C(F)(F)C(F)(F)C(F)(F)C(F)(F)F, which outcome is on record?
**A.** inactive

**Q.** Which AC50 does the source give for O=C(O)C(F)(F)C(F)(F)C(F)(F)C(F)(F)C(F)(F)C(F)(F)C(F)(F)C(F)(F)C(F)(F)F here?
**A.** 48.6 µM (active) and 44.7 µM (active)

**Q.** For NS(=O)(=O)C(F)(F)C(F)(F)C(F)(F)C(F)(F)C(F)(F)C(F)(F)C(F)(F)C(F)(F)F, which AC50 is on record?
**A.** 20.2 µM (active) and 26.5 µM (active)

**Q.** With O=S(=O)(O)C(F)(F)C(F)(F)C(F)(F)C(F)(F)C(F)(F)C(F)(F)F as the compound, how does the outcome read?
**A.** inactive

**Q.** With Sc1ccccc1 as the compound, how does the outcome read?
**A.** inactive

Tested on: not listed separately
Assay: UKN2_HCS_IMR90_cell_viability: Viability Assessment in the University of Konstanz (UKN) Leist Lab Neural Crest Cell Migration Assay in human induced IMR90 Pluripotent Stem Cells (UKN2) (AID 2284233);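 note: cells exposed to compound for 24 h after a 24 h migration phase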
Conditions: not given
Experimental: UKN2_HCS_IMR90 is a cell-based, multiplexed-readout assay screening for neural crest cell migration and cell viability that uses IMR90 (neural crest cells differentiated from iPSC), a human embryo cell line, with measurements taken at […] after chemical dosing in a microplate: 96-well plate. UKN2, also known as cMINC, is an assay that uses IMR90 cells (neural crest cells differentiated from iPSC) as a model of neural crest cell migration. 24 hr after cell seeding, cell migration was initiated and proceeded for 24 hr. Then, chemical was applied, and after 24 hr of exposure migration and viability were assessed using high-content imaging of cells stained with calcein-AM and Hoechst H-33342.UKN2_HCS_IMR90_cell_viability is an assay component measured from the UKN2_HCS_IMR90 assay. It is designed to make measurements of enzyme activity, a form of viability reporter, as detected with Fluorescence intensity signals by HCS Fluorescent Imaging.The assay endpoint UKN2_HCS_IMR90_cell_viability was analyzed with bidirectional fitting relative to DMSO as the negative control and baseline of activity. Using a type of viability reporter, gain or loss-of-signal activity can be used to understand viability effects. To generalize the intended target to other relatable targets, this assay endpoint is annotated to the cell cycle intended target family, where the subfamily is viability.
The wells are coated with PLO/laminin/fibronectin. Then, silicone stoppers are placed into the wells of a 96-well plate. Cells are seeded around the stoppers and allowed to attach for 24 hours. Day 0: The silicone stoppers are removed and the medium is replaced with pre-warmed, fresh N2-S medium containing the cytokines EGF and FGF. Cells are allowed to migrate into the cell free area. Day 1: 25 ul of the 5x concentrated toxicants are added to the wells. The cells plus toxicants are incubated for 24 h. Day 2: Cells are stained with calcein-AM and Hoechst (H-33342) for 30 min before imaging with a high content imaging microscope. Quantification of migration and viability is done by high content imaging analysis.

**Q.** With CO/C=C(/C(=O)OC)c1ccccc1COc1cccc(C(F)(F)F)n1 as the compound, how does the AC50 read?
**A.** 50 µM (active)

**Q.** For O=S(=O)(O)C(F)(F)C(F)(F)C(F)(F)C(F)(F)F, which outcome is on record?
**A.** inactive

**Q.** Which outcome does the source give for CCOP(=S)(OCC)SCSC(C)(C)C here?
**A.** inactive

**Q.** Which outcome does the source give for O=S(=O)(O)C(F)(F)C(F)(F)C(F)(F)C(F)(F)C(F)(F)C(F)(F)F here?
**A.** inactive

Tested on: not listed separately
Assay: CCTE_Mundy_HCI_Cortical_NOG_NeuronCount: CCTE's Neurite Outgrowth Assay in rat cortical cells for Neuron Count, Mundy Lab (AID 2284236; active = hit-call score of the fitted dose curve at least 0.9, where 1 is the maximum;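 note: neurons counted by imaging betaIII-tubulin and Hoechst stained cortical cells; cells exposed to compound for about 48 hours before fixation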)
Conditions: not given
How it was run: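 Read-out: neuron number by high-content imaging of betaIII-tubulin (Alexa Fluor-488) and Hoechst-labelled rat primary cortical cells.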

**Q.** With CO/C=C(/C(=O)OC)c1ccccc1COc1cccc(C(F)(F)F)n1 as the compound, how does the AC50 read?
**A.** 2.81 µM (active)

**Q.** With ClC1=C(Cl)[C@]2(Cl)[C@@H]3[C@@H]4C[C@@H]([C@H]5O[C@@H]45)[C@@H]3[C@@]1(Cl)C2(Cl)Cl as the compound, how does the AC50 read?
**A.** 21.7 µM (active)

**Q.** Which outcome does the source give for O=S(=O)(O)C(F)(F)C(F)(F)C(F)(F)C(F)(F)F here?
**A.** inactive

**Q.** For CCOP(=S)(OCC)SCSC(C)(C)C, which AC50 is on record?
**A.** 68.1 µM (active)

**Q.** With ClC1=C(Cl)[C@]2(Cl)[C@@H]3[C@@H](Cl)[C@H]4O[C@H]4[C@@H]3C1(Cl)C2(Cl)Cl as the compound, how does the AC50 read?
**A.** 34.2 µM (active)

**Q.** With O=S(=O)(O)C(F)(F)C(F)(F)C(F)(F)C(F)(F)C(F)(F)C(F)(F)F as the compound, how does the outcome read?
**A.** inactive

Tested on: not listed separately
Assay: CCTE_Mundy_HCI_Cortical_NOG_BPCount: CCTE's Neurite Outgrowth Assay in rat cortical cells for Branch Point Count, Mundy Lab (AID 2284237);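 for AC50: branch points counted about two days after chemical exposure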
Conditions: not given
How it was run: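 Measured 50.33 h after dosing, this morphology endpoint uses rat primary cortical cultures labelled for betaIII-tubulin. Branch points are quantified by high-content imaging, with DMSO as negative control and baseline.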

**Q.** Which AC50 does the source give for CO/C=C(/C(=O)OC)c1ccccc1COc1cccc(C(F)(F)F)n1 here?
**A.** 1.28 µM (active)

**Q.** With O=S(=O)(O)C(F)(F)C(F)(F)C(F)(F)C(F)(F)F as the compound, how does the outcome read?
**A.** inactive

**Q.** For COc1ccc(O)c(C(C)(C)C)c1, which outcome is on record?
**A.** inactive

**Q.** Which outcome does the source give for C=CC(N)=O here?
**A.** inactive

**Q.** Which AC50 does the source give for ClC1=C(Cl)[C@]2(Cl)[C@@H]3[C@@H](Cl)[C@H]4O[C@H]4[C@@H]3C1(Cl)C2(Cl)Cl here?
**A.** 9.79 µM (active)

**Q.** Which outcome does the source give for O=S(=O)(O)C(F)(F)C(F)(F)C(F)(F)C(F)(F)C(F)(F)C(F)(F)F here?
**A.** inactive

Read-out: Collagen I, COL1A1 (gene 1277)
Assay: BSK_MyoF_CollagenI: BioMAP Diversity Plus: MyoF Assay for Collagen I Biomarker Activity (AID 2284238)
Conditions: primary human lung fibroblasts
Experimental: BSK_MyoF is a cell-based, multiplexed-readout assay that uses lung fibroblasts, […], with measurements taken at 24 hours after chemical dosing in a microplate: 96-well plate.BSK_MyoF_CollagenI is an assay component measured in the BSK_MyoF assay. It measures Collagen I antibody related to regulation of gene expression using ELISA technology.Data from the assay component BSK_MyoF_CollagenI was analyzed at the endpoint, BSK_MyoF_CollagenI, in the positive analysis fitting direction relative to DMSO as the negative control and baseline of activity. Using a type of binding reporter, gain or loss-of-signal activity can be used to understand protein changes. To generalize the intended target to other relatable targets, this assay endpoint is annotated to the 'cell adhesion molecules' intended target family, where the subfamily is 'collagen'.
The levels of cell surface (or secreted, indicated by the prefix "s") biomarker endpoints were measured by ELISA. Overt cytotoxicity to cells in confluent adherent cultures (all systems other than the BT system) was assessed by measuring total protein levels using sulforhodamine B (SRB) staining in parallel cultures at the time of biomarker measurements, indicated as SRB endpoints. For proliferation assays for adherent cell types, individual cell types are cultured at sub-confluence and relative cell numbers quantified by SRB staining at time points optimized for each system (48 h: 3C and CASM3C systems; 72 h: BT and HDF3CGF systems; 96 h: SAg system). SRB was performed by staining cells with 0.1% SRB after fixation with 10% TCA and reading wells at 560 nm.Viability and proliferation of PBMC (T cells) was quantified by Alamar Blue reduction for the SAg and BT systems. For PBMC viability (referred to as PBMC Cytotoxicity within the assay endpoint names), cells were plated (75,000/well in a 96-well plate) and then chemical samples added for 1 h before addition of activators, SEB and TSST-1 (20 ng/mL final concentration each). Cells were incubated for 90 h. Then, Alamar Blue (20 uL/well) (Invitrogen, Cat DAL1100) was added for 6 h, and the plates were read with a fluorescence microplate reader at 546/580 nm (excitation/emission). For PBMC proliferation, cells were plated and activated as above but incubated for only 16 h prior to addition of Alamar Blue. Plates were read after 6 h.

**Q.** For Oc1c(Cl)c(Cl)c(Cl)c(Cl)c1Cl, which AC50 is on record?
**A.** 2.58 µM (active)

**Q.** Which outcome does the source give for O=S(=O)(O)C(F)(F)C(F)(F)C(F)(F)C(F)(F)F here?
**A.** inactive

**Q.** With O=C(O)C(F)(F)C(F)(F)C(F)(F)C(F)(F)C(F)(F)C(F)(F)C(F)(F)C(F)(F)F as the compound, how does the AC50 read?
**A.** 37.9 µM (active) and 34.1 µM (active)

**Q.** Which outcome does the source give for O=C(O)C(F)(F)C(F)(F)C(F)(F)C(F)(F)C(F)(F)F here?
**A.** inactive

**Q.** With O=C(O)C(F)(F)C(F)(F)C(F)(F)C(F)(F)C(F)(F)C(F)(F)C(F)(F)C(F)(F)C(F)(F)F as the compound, how does the AC50 read?
**A.** 15.8 µM (active) and 18.9 µM (active)

**Q.** Which AC50 does the source give for NS(=O)(=O)C(F)(F)C(F)(F)C(F)(F)C(F)(F)C(F)(F)C(F)(F)C(F)(F)C(F)(F)F here?
**A.** 22.6 µM (active)

**Q.** Which outcome does the source give for O=S(=O)(O)C(F)(F)C(F)(F)C(F)(F)C(F)(F)C(F)(F)C(F)(F)F here?
**A.** inactive

**Q.** With Sc1ccccc1 as the compound, how does the outcome read?
**A.** inactive
